Assay [1] can be described thus: ATG_PXRE_CIS: Attagene CIS-FACTORIAL HepG2 Assay for human Pregnane X Receptor Element (PXRE) (AID 2282957). Particulars: HepG2 Attagene CIS-FACTORIAL PXRE reporter, mRNA; actives raise or lower the signal. In short, it runs like this:
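Using HepG2 transfected with multiple reporter transcription units, endogenous factor-driven transcription was scored as reporter mRNA after 24 h exposure.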

Assay [2] is described as follows: ATG_RORE_CIS: Attagene CIS-FACTORIAL HepG2 Assay for human RAR-related Orphan Receptor Element (RORE) (AID 2282959). Particulars: HepG2 Attagene cis-factorial RORE reporter, mRNA; actives raise or lower the signal. The gist of the method:
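HepG2 cells carrying transiently transfected cis-regulated reporter units; RORE-driven reporter mRNA quantified 24 h post-dosing by RT-PCR, 6-FAM primer extension, HpaI digestion and capillary electrophoresis. Bidirectional fit versus DMSO.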

Assay [3] deals with Transcription factor Sp1 (Homo sapiens) (UniProt P08047). Put plainly: ATG_Sp1_CIS: Attagene CIS-FACTORIAL HepG2 Assay for human Specificity Protein 1 (Sp1) (AID 2282961). Particulars: HepG2 Sp1 cis-reporter transcription, actives raise or lower the signal. In short, it runs like this:
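HepG2 cells transiently transfected with multiplexed cis-regulated reporter constructs, chemical exposure 24 h. Reporter mRNA quantified by RT-PCR with capillary electrophoresis; bidirectional fit relative to DMSO.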

Assay [4] can be described thus: ATG_SREBP_CIS: Attagene CIS-FACTORIAL HepG2 Assay for human Sterol Regulatory Element Binding (SREBP) (AID 2282962). Particulars: HepG2 Attagene cis-factorial SREBP reporter, mRNA; actives raise or lower the signal. The gist of the method: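 Endogenous factor activity is measured in HepG2 through multiplexed reporter units under cis-element control. Following a 24 h incubation, reporter transcripts are reverse-transcribed, PCR-amplified and sized by capillary electrophoresis; activity is fitted in both directions relative to DMSO.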

The target of assay [5] is Signal transducer and activator of transcription 3 (Homo sapiens) (UniProt P40763). Kind of assay: ATG_STAT3_CIS: Attagene CIS-FACTORIAL HepG2 Assay for human Signal Transducer and Activator of Transcription 3 (STAT3) (AID 2282963). Particulars: HepG2, Attagene cis-factorial STAT3 reporter transcription; actives raise or lower the signal. The gist of the method: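 Readout: fluorescent reporter mRNA fragments resolved by capillary electrophoresis. Setup: HepG2 transfected with MRTUs reporting endogenous transcription-factor activity, dosed 24 h. Gain or loss of signal fitted bidirectionally against DMSO control.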

Assay [6] can be described thus: ATG_TA_CIS: Attagene CIS-FACTORIAL HepG2 Assay for human TA Basal Promoter (AID 2282964). Particulars: HepG2 Attagene CIS-factorial TA basal promoter reporter; actives raise or lower the signal. In short, it runs like this: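 Transfected HepG2, 24 h compound exposure; RNA → RT-PCR → FAM primer extension → HpaI cut → CE fluorescence. Gain/loss-of-signal fitted against DMSO negative control. Background-control readout.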

Assay [7] in a line: ATG_TCF_b_cat_CIS: Attagene CIS-FACTORIAL HepG2 Assay for human T-Cell-Factor with beta-catenin (TCF/b-cat) (AID 2282965). Particulars: HepG2 TCF/beta-catenin cis-reporter transcription, actives raise or lower the signal. The gist of the method: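 Cells of the HepG2 line carry transiently transfected reporter units whose promoters respond to endogenous factors. Twenty-four hours post-dosing, reporter mRNA induction is measured by fluorescent RT-PCR and capillary electrophoresis, with DMSO as baseline.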

The nature of assay [8]: ATG_Sox_CIS: Attagene CIS-FACTORIAL HepG2 Assay for human SRY-box transcription factor (SOX) (AID 2282960). Particulars: HepG2 Attagene cis-factorial SOX reporter, mRNA; actives raise or lower the signal. In short, it runs like this:
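HepG2 cells transiently transfected with multiple cis-regulated reporter units, then dosed for 24 h. Reporter mRNA quantified by RT-PCR, fluorescent labelling, HpaI digestion and capillary electrophoresis; bidirectional fit versus DMSO.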

Assay [9] can be described thus: ATG_TAL_CIS: Attagene CIS-FACTORIAL HepG2 Assay for human TAL Basal Promoter (AID 2282966).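 Note: background control endpoint measuring basal TAL promoter reporter mRNA not a specific factor.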 Particulars: HepG2 Attagene cis-factorial TAL promoter reporter; actives raise or lower the signal. The gist of the method:
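After 24 hours of chemical exposure, transfected HepG2 cells yielded RNA that was converted to 6-FAM-labelled, HpaI-digested reporter fragments for capillary electrophoresis. Values derive from bidirectional fitting against DMSO controls.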

The nature of assay [10]: ATG_PPRE_CIS: Attagene CIS-FACTORIAL HepG2 Assay for human Peroxisome Proliferator-activated Response Element (PPRE) (AID 2282958). Particulars: HepG2 PPRE cis-element reporter, Attagene transcription factor profiling; actives raise or lower the signal. The gist of the method:
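HepG2 cells are transiently transfected with multiplexed cis-promoter reporter units to report endogenous PPAR activity. After 24 h dosing, reporter mRNA is read by RT-PCR and capillary electrophoresis. Fitting is bidirectional against DMSO.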

The source made the active and inactive calls. Rule for the calls: active = hit-call score of the fitted dose curve at least 0.9, where 1 is the maximum; inactive = score below 0.9.

Signal transducer and activator of transcription 3 (Homo sapiens), sequence (P40763 whole entry, looked up, the tested form may be a part): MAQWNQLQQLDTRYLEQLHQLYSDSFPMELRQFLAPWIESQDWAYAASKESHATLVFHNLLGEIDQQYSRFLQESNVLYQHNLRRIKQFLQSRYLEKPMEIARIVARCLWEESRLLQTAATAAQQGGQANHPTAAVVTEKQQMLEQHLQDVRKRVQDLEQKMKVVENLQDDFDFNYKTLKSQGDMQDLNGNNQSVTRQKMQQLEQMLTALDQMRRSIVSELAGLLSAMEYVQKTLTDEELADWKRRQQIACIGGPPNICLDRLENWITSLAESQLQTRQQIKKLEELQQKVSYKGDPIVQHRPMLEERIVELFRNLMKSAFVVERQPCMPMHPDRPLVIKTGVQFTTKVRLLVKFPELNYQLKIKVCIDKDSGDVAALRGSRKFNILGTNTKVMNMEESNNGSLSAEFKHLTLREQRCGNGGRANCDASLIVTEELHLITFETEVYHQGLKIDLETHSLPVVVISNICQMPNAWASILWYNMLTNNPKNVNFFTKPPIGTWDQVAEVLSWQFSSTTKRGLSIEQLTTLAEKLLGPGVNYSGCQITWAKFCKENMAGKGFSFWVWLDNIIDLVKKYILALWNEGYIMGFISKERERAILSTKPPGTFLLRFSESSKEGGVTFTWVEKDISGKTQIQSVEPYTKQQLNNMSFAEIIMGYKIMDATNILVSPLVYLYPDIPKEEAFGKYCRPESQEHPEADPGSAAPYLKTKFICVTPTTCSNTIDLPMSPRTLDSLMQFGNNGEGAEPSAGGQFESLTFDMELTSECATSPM
Transcription factor Sp1 (Homo sapiens), sequence (P08047 whole entry, looked up): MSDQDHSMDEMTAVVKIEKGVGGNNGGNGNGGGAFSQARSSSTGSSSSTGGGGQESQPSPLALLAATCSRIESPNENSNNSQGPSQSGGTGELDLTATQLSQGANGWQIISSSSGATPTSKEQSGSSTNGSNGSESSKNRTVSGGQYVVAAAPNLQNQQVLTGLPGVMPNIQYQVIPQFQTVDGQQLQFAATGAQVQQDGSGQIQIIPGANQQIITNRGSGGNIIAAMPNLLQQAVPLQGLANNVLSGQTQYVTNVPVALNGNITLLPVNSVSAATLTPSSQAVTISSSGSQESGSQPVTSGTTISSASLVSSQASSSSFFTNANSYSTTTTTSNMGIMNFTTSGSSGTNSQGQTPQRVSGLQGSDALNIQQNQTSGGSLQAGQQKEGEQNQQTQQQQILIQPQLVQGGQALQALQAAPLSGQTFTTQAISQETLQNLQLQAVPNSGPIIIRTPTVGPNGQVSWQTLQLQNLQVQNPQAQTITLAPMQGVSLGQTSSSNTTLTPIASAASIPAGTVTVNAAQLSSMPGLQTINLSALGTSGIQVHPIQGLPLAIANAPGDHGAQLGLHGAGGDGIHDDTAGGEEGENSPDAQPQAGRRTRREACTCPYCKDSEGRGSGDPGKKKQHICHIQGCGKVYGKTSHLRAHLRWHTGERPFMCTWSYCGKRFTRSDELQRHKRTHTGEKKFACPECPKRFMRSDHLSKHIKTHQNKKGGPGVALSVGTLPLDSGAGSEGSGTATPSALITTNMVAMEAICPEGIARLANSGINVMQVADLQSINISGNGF

On to `CC1=CC[C@@]23C[C@@H]1C(C)(C)[C@@H]2CC[C@H]3C`, for which, in assay [1], the half-maximal activity concentration (AC50) was 5.2 µM (active). Besides, the molecule was classed as inactive in assay [2], in [3], in assay [4], in assay [5], in assay [6] and in [7].

As to `CCC(=O)OCCOc1ccccc1`, the result in [1], in assay [2], in [8], in assay [3], in assay [4] and in [5] was inactive. Moreover, the result in assay [6], in assay [7] and in [9] was inactive.

For the molecule `Cc1occc(=O)c1OC(=O)C(C)C`, the molecule was classed as inactive in [1], in [2], in assay [3], in assay [4], in assay [5] and in assay [6]. Besides, the result in assay [7] and in assay [9] was inactive.

For the molecule `CCCCCCCCCCCC(=O)OCC(O)CO` (stereo not given), the values for the concentration at half-maximal activity (AC50) in assay [1] and in assay [4] were 169 µM (active) and 100 µM (active), respectively. The result in assay [2], in [3], in [5], in assay [6] and in assay [7] was inactive.

Take `Nc1c(S(=O)(=O)O)cc(Br)c2c1C(=O)c1ccccc1C2=O`: the half-maximal activity concentration (AC50) in [1] is 22.4 µM (active); in assay [2] it was 100 µM (active); in [6], 100 µM (active). Also, the molecule was called inactive in assay [8], in assay [3], in assay [4], in assay [5], in [7] and in assay [9].

Take `CCO/C=C1\N=C(c2ccccc2)OC1=O`: in assay [1], the AC50 was 63.8 µM (active). The outcome in assay [2], in [8], in assay [3], in assay [4], in assay [5] and in assay [6] was inactive. The result in assay [7] and in assay [9] was inactive.

For `CC(=O)O[C@H]1C[C@@H]2CC[C@@]1(C)C2(C)C`, the outcome in assay [1], in [2], in [8], in [3], in assay [4] and in [5] was inactive. The molecule was classed as inactive in [6], in assay [7] and in assay [9].

In the case of `CCCCCCCCCCCCCC(=O)OCC(O)CO` (stereo not given), the molecule was called inactive in assay [1], in [2], in [3], in assay [5], in assay [6] and in assay [7]. In addition, in [9], the call was inactive. In assay [4], the half-maximal activity concentration (AC50) was 67 µM (active).

For `C=C(C)C(=O)OCCOCCOCCOC(=O)C(=C)C`, the AC50 in assay [1] was 54.8 µM (active). In addition, the molecule was called inactive in [2], in assay [8], in assay [3], in assay [4], in assay [5] and in [6]. For the same molecule, the molecule was classed as inactive in assay [7] and in [9].

In the case of `O=[N+]([O-])c1cccc(Cl)c1`, the result in [1], in assay [2], in assay [8], in assay [3], in assay [4] and in assay [5] was inactive. Moreover, the molecule was called inactive in [6], in [7] and in assay [9].

As for `C=C(C)C(=O)OCCOCCOCCOCCOC(=O)C(=C)C`, the half-maximal activity concentration (AC50) in [1] was 35.3 µM (active). Also, the result in [2], in [8], in [3], in [5], in assay [6] and in assay [7] was inactive. Moreover, the call in [9] was inactive.

Regarding `CCCCCCC(C)Nc1ccc(Nc2ccccc2)cc1` (stereo not given), in assay [1], the half-maximal activity concentration (AC50) was 1.78 µM (active). The outcome in assay [2], in [8], in assay [3], in assay [4], in assay [5] and in assay [6] was inactive. Moreover, the call in assay [7] and in assay [9] was inactive.

For `CCCCOCC`, the molecule was classed as inactive in [1], in assay [2], in assay [8], in assay [3], in [4] and in assay [5]. Also, the call in [6], in assay [7] and in assay [9] was inactive.

Regarding `CC(C)C[C@H](NC(=O)OCC1c2ccccc2-c2ccccc21)C(=O)O`, the AC50 in assay [1] is 28.2 µM (active); in assay [4], 69.1 µM (active). Moreover, the call in assay [2], in assay [8], in assay [3], in assay [5], in [6] and in [7] was inactive. Moreover, in assay [9], the call was inactive.

As for `Oc1c(Cl)cc(Cl)c(Cl)c1Cc1c(O)c(Cl)cc(Cl)c1Cl`, the values for the half-maximal activity concentration (AC50) in assay [1], in assay [2] and in [7] were 0.802 µM (active), 2.2 µM (active) and 11.1 µM (active), respectively. The result in assay [8], in [3], in assay [4], in assay [5], in assay [6] and in assay [9] was inactive.

In the case of `CCCCC(CC)C(=O)OC(C)C` (stereo not given), the call in [1], in assay [2], in assay [8], in [3], in assay [4] and in assay [5] was inactive. The call in [7] and in assay [9] was inactive.

As to `OCC(O)c1ccccc1` (stereo not given), the outcome in assay [1], in assay [2], in assay [8], in [3], in assay [4] and in assay [5] was inactive. In addition, the outcome in [6], in [7] and in assay [9] was inactive.

`CC(C)c1ccccc1O`: in assay [1], the concentration at half-maximal activity (AC50) was 81.1 µM (active). The result in assay [2], in assay [8], in assay [3], in [4], in assay [5] and in assay [6] was inactive. In addition, the molecule was called inactive in [7] and in assay [9].

With `CCCCCCC(=O)c1ccccc1`, in assay [1], the AC50 was 43.2 µM (active). The call in [2], in [8], in [3], in assay [4], in [5] and in assay [7] was inactive. Besides, in assay [9], the outcome was inactive.

Regarding `CN(C)c1ccncc1`, the result in [2], in [3], in assay [4], in [5], in assay [7] and in assay [9] was inactive.

As for `C=C[Si]1(C)O[Si](C)(C=C)O[Si](C)(C=C)O[Si](C)(C=C)O1` (stereo not given), the molecule was called inactive in assay [10], in assay [2], in [8], in [3], in assay [5] and in [6]. Moreover, the result in assay [7] and in [9] was inactive.

Turning to `NCCNc1cccc2ccccc12`, the AC50 in assay [10] is 99.2 µM (active); in assay [4], 35.6 µM (active); in assay [7] it was 49.8 µM (active). The call in [8], in assay [3], in assay [5], in [6] and in assay [9] was inactive.

On to `N#Cc1cscn1`, for which the result in assay [2], in assay [3], in [4], in assay [5], in assay [6] and in [7] was inactive. For the same molecule, in [9], the molecule was called inactive.

With `CCN(CC)C(=O)N(CC)CC`, the result in assay [10], in assay [2], in assay [8], in assay [3], in assay [4] and in [5] was inactive. Moreover, the molecule was called inactive in assay [6], in assay [7] and in [9].

For the molecule `OCCc1ccccc1`, the outcome in [2], in assay [3], in assay [4], in assay [5], in assay [6] and in assay [7] was inactive. In [9], the molecule was called inactive.

As to `O=C(Nc1ccc([N+](=O)[O-])cc1)Nc1ccc([N+](=O)[O-])cc1` (tested in a mixture with another compound), the molecule was called inactive in [10], in assay [2], in assay [8], in [3], in assay [4] and in [5]. For the same molecule, the molecule was called inactive in assay [6], in assay [7] and in [9].

Consider `C=CCN(CC=C)CC=C`, for which the call in assay [10], in assay [2], in assay [8], in [3], in assay [4] and in assay [5] was inactive. Moreover, the molecule was classed as inactive in assay [6], in assay [7] and in [9].

The term AC50 denotes the concentration at which the activity in the assay is half-maximal.

These data come from PubChem BioAssay (EPA / NIEHS).
